Screening data: PubChem, The Scripps Research Institute Molecular Screening Center
Only some compounds are listed: those with a hit (about 1.8% of all), similar ones and a draw of the others.
LYPLA2 inh: blocks human lysophospholipase 2, a PME1 counter-screen; O95372; recombinant LYPLA2, FP-Rh probe fluorescence polarization; inhibition, % at 5.9 µM; hit rate 0.38% among 320,000;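 active = inhibition above the screen-wide mean plus 3 SD, limit set per campaign, cut at about 26% in these data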;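 also: 0% = LYPLA2 with DMSO and 100% = wells lacking LYPLA2 enzyme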
Target sequence (O95372 whole entry, looked up): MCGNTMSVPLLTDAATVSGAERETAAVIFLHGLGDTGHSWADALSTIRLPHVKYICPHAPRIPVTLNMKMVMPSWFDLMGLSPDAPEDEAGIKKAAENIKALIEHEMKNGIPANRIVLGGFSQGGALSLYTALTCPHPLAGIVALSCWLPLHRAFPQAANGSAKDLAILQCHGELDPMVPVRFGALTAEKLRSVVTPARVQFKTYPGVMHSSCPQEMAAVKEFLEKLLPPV
PAD4 FP inh: PAD4 (human) enzyme inhibition; recombinant PAD4, RCA probe fluorescence polarization; inhibition, % at 6.36 µM; hit rate 0.41% among 330,000; AID 485272;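 active = percent inhibition above a cutoff equal to the mean of all tested compounds plus 3 SD, cut at about 15% in these data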;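 also: 0% = PAD4 with RCA probe and DMSO and 100% = probe without PAD4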
Fam108B counter: Fam108B inhibition, counter-screen for RBBP9 inhibitors. recombinant Fam108B, FP-Rh probe fluorescence polarization. inhibition, % at 9.51 µM. hit rate 0.33% among 300,000;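 active = inhibition above the screen mean inhibition plus 3 SD, computed separately per campaign, cut at about 18% in these data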;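 also: inhibitors lower polarization as less probe binds the enzyme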
PME-1 inh: blocks human protein phosphatase methylesterase 1; recombinant PME-1, FP-Rh probe fluorescence polarization; hit rate 0.53% among 320,000; inhibition, % at 5.9 µM;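 active = inhibition above the campaign mean of all compounds plus 3 SD, cut at about 26% in these data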;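 also: competitive labeling of PME-1 active site by serine hydrolase directed probe; 0% = PME-1 with DMSO and 100% = wells lacking PME-1 enzyme; inhibitors block probe labeling so polarization falls and inhibition rises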
GSTO1 inh: GSTO1 inhibition, counter-screen for RBBP9 inhibitors. AID 1974. P78417. inhibition, % at 5.96 µM. hit rate 1.1% among 300,000. recombinant GSTO1, activity-based probe fluorescence polarization;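 active = inhibition above the campaign mean inhibition plus 3 SD, cut at about 35% in these data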;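 also: 0% = GSTO1-1 with DMSO and 100% = wells lacking GSTO1-1 enzyme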
LYPLA1 counter: counter-screen for PME1 inhibitors: inhibitors of human LYPLA1; O75608; recombinant LYPLA1, FP-Rh probe fluorescence polarization; inhibition, % at 5.9 µM; hit rate 0.16% among 320,000;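 active = inhibition above the mean of all tested compounds plus 3 SD, set per campaign, cut at about 14% in these data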;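 also: inhibitors block serine hydrolase probe labeling of LYPLA1 so polarization falls; 0% = enzyme with DMSO and 100% = wells lacking LYPLA1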
Target sequence (O75608 whole entry, looked up): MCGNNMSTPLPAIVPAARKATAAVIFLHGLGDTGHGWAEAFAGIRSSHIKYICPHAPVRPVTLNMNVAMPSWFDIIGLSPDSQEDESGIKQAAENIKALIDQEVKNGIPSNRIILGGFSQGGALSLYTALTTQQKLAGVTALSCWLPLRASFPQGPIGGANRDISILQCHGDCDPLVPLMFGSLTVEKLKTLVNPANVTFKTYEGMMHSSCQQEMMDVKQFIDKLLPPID
PAD4 FP conf: confirmation of human PAD4 inhibitors; recombinant PAD4, RCA probe fluorescence polarization; shares compounds with PAD4 FP inh; AID 488796; inhibition, % at 6.36 µM; hit rate 28% among 1,200;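 active = mean inhibition across replicates above the hit cutoff set by the earlier primary screen, cut at about 15% in these data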;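 also: inhibitors block active-site labeling by the probe so polarization falls; 0% = PAD4 with probe and DMSO and 100% = probe without PAD4 enzyme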
* = called active by the depositor; x = no result given.

SMILES	LYPLA2 inh	PAD4 FP inh	Fam108B counter	PME-1 inh	GSTO1 inh	LYPLA1 counter	PAD4 FP conf
Cc1ccc(SCc2cc(=O)n(C)[nH]2)cc1	5	24*	2	-1	53*	-4	0
O=C(OCc1ccc(F)cc1)c1cc(S(=O)(=O)N2CCCCC2)ccc1N1CCOCC1	6	-4	1	3	1	2	x
COc1ccc(C(C)(C)C)cc1NC(=O)C1C2C=CC(C2)C1C(=O)O (centres undefined)	3	-3	-5	-1	11	1	x
CCC(=O)Oc1ccc(C(=O)Nc2cccc(C(=O)NC(C)(C)C)c2)cc1	-3	115*	-2	-4	-4	-4	-3
O=S(=O)(Nc1cccc(-n2cnnn2)c1)c1cc(Br)ccc1Br	-1	-4	-2	9	2	1	x
COc1ccc(CC(=O)N2CCN=C2SC)cc1	6	28*	-2	-3	8	-2	4
COc1cccc(-c2nc(CS(=O)(=O)CC(=O)Nc3ccccc3Br)c(C)o2)c1	2	-3	0	2	-10	0	x
CC1(NC(=O)Cc2csc(-c3cccc(Cl)c3)n2)CCS(=O)(=O)C1 (centres undefined)	13	21*	x	12	x	7	3
Cc1cc2oc(=O)sc2cc1NS(=O)(=O)c1ccccc1	-5	20*	1	-8	28	-2	-5
Cc1ccc(Cn2ccsc2=NC(=O)COC(=O)c2ccc(NC(=O)CC#N)cc2)cc1	-6	-17	-6	11	-76	-8	x
Cc1ccccc1OCC(=O)Nc1ccccc1C(=O)NC1CC1	-3	-8	5	-14	7	-1	x
Cc1cc2oc(=O)sc2cc1NS(=O)(=O)c1cccc2cccnc12	-3	34*	2	3	24	-6	19*
O=C(COC(=O)c1ccc([N+](=O)[O-])s1)c1ccc[nH]1	x	25*	x	x	x	x	2
COc1ccc(C(=O)OC(C)C(=O)NC2CCCCC2C)cc1S(=O)(=O)N1CCOCC1 (centres undefined)	-1	0	5	-7	3	-1	x
CC1CC(C)CN(C(=O)CN2C(=O)NC3(CCCCCCC3)C2=O)C1 (centres undefined)	0	0	x	4	x	3	x
CCCC(=O)Nc1ccc(Br)c(Cl)c1	-3	15*	8	0	-5	2	11
O=S(=O)(/C=C/c1ccccc1)N1CCOCC1	1	-3	-3	-3	3	0	x
Cc1ccc2c(c1)N(CC(=O)NCCCN1CCOCC1)C(=O)C(C(C)C)O2 (centres undefined)	-3	1	5	2	-8	2	x
Cc1ccc(C(=O)OCC(=O)NC(C)c2ccccc2)s1 (centres undefined)	x	-1	x	x	x	x	x
CCOc1ccc2c(O)csc2c1	-4	24*	-5	-5	3	0	20*
Cc1cc(NC(=O)CC2Oc3ccccc3NC2=O)ccc1Br (centres undefined)	5	-3	2	-7	-1	3	x
O=C(NCC(c1ccco1)N1CCN(c2ccccc2)CC1)C(=O)NC1CCCCC1 (centres undefined)	4	-1	-1	0	-1	0	x
Cc1sc2ncnc(N3CCC(C(=O)Nc4nnc(SCc5ccccc5F)s4)CC3)c2c1C	9	4	-10	-4	13	5	x
Brc1cc(-c2ccccc2)nc(-c2ccccc2)n1	2	1	0	4	-3	0	x
COc1ccccc1N1CCN(C(=O)CCC(=O)N2CCN(c3ccc(F)cc3)CC2)CC1	4	23*	1	-2	-2	3	8
CC(NC(=O)c1c(O)c2ccccc2[nH]c1=O)c1ccccc1 (centres undefined)	-3	16*	-2	-8	3	0	5
Cc1ccc(S(=O)(=O)CCSc2cccc(C(=O)Nc3ccccc3C(=O)O)c2)cc1	2	19*	-7	36*	-42	-4	36*
O=C(NCCCN1CCOCC1)c1cc2c([nH]c3ccccc32)c(-c2cccc(Br)c2)n1	-21	46*	-8	-9	-17	-19	31*
